M18AAP inhibitor: PfM18AAP inhibitors, malaria aminopeptidase, primary screen, biochemical, QFRET, recombinant enzyme; H-Glu-NHMec fluorogenic cleavage; inhibition, % at 7.35 µM; 290,000 tested, 1.2% active; M18 aspartyl aminopeptidase (Plasmodium falciparum 3D7);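 active = inhibition above the campaign mean inhibition over all tested compounds plus 3 SD, cut at about 28% in these data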
PfG6PD inh: PfG6PD enzyme inhibitors, primary screen, biochemical, fluorescence intensity, uHTS. AID 504690, 2011. 350,000 tested, 0.78% active. inhibition, % at 20 µM. PfGluPho enzyme, NADPH resazurin-diaphorase fluorescence;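 active = inhibition reaching at least a set limit at 20 µM in the primary screen, cut at about 59% in these data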
UHRF1 binding: UHRF1 methylated DNA binding inhibitors, primary screen, counter-screen for MBD2 inhibitor project, biochemical, TR-FRET, human UHRF1, single concentration. E3 ubiquitin-protein ligase UHRF1 (Homo sapiens), Q96T88. UHRF1 binding to methylated oligo. inhibition, % at 4.4 µM. 370,000 tested, 0.75% active; in the data active = inhibition above about 21%;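 note: UHRF1 SRA domain binding a hemimethylated CpG hairpin DNA probe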
MBD2 DNA inh: inhibitors of MBD2 binding to methylated DNA, primary screen, biochemical, TR-FRET, DNA-binding domain, human; inhibition, % at 4.4 µM; 370,000 tested, 0.31% active; MBD2 binding to methylated oligonucleotide; in the data active = inhibition above about 13%
PRMT1 FP inh: PRMT1 methyltransferase inhibitors, primary screen, biochemical, fluorescence polarization. Protein arginine N-methyltransferase 1 (Homo sapiens), Q99873. recombinant PRMT1, activity-based probe fluorescence polarization. inhibition, % at 2.79 µM. 370,000 tested, 1.3% active;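 active = inhibition above about 21% made by adding two undisclosed values, limit read from the data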
Target sequence (Q99873 whole entry, looked up): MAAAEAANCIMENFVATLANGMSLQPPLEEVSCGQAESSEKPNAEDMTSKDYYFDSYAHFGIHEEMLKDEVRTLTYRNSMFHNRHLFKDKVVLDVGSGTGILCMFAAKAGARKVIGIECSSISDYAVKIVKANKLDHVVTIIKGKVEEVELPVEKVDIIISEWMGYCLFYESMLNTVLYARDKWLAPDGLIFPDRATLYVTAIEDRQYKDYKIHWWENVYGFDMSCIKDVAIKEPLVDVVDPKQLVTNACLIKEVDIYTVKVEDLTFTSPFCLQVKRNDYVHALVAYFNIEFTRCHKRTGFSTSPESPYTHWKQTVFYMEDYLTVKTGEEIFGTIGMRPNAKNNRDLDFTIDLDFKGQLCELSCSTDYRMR
Numbers stand for hits; . = inactive; / = not tested or not shown. This is a sample that favours compounds with a hit; in the whole collection about 3.3% have one here.

SMILES | M18AAP inhibitor | PfG6PD inh | UHRF1 binding | MBD2 DNA inh | PRMT1 FP inh
O=C(O)CCC(=O)Nc1ccc(SSc2ccc(NC(=O)CCC(=O)O)cc2)cc1 | . | . | . | . | 92
Clc1ccc(-c2nc3c4ccccc4ccn3c2Cc2ccsc2)cc1 | / | / | . | . | .
CCS(=O)(=O)N1Cc2cc(C(=O)N(C)C)nc(-c3cccc(-c4ccc(F)cc4)c3)c2[C@H]1CCO | / | / | . | . | .
CC(C)[C@H](NC(=O)c1ccc(Cl)cc1Cl)C(=O)N1CCC[C@H]1C(=O)NCCc1ccccc1Cl | / | / | . | . | .
COC(=O)c1cc2c(c3c4cc(OC)ccc4n(S(=O)(=O)c4cccc(C)c4)c13)C(=O)N(Cc1ccc(N(C)C)cc1)C2 | / | / | . | . | .
Fc1ccc(C2CC(c3ccco3)=Nc3ccccc3S2)cc1 (stereo not drawn) | . | . | . | . | 71
COc1ccc2nc(NNC(=O)c3cc(=O)c4ccccc4o3)sc2c1 | . | . | . | . | 22
N#Cc1c(SCC(=O)Nc2cccc(F)c2)sc2c(O)cc(=O)[nH]c12 | . | . | 30.2 | . | .
COc1ccc(-c2n[nH]c(=S)n2-c2ccc3c(c2)OCCO3)cc1 | 30.3 | . | . | . | .
O=C(C1CCCN1S(=O)(=O)c1ccccc1[N+](=O)[O-])N1CCc2ccccc2C1 (stereo not drawn) | / | / | . | . | .
O=C(N/N=C/c1ccncc1)c1cccc(S(=O)(=O)Nc2ccc(Cl)cc2)c1 | 33 | . | . | . | .
Cc1cccn2c(/C=N/OCc3cccc(F)c3)c(-c3ccc(Cl)cc3)nc12 | . | . | 22.8 | . | .
C[C@H]1[C@@H](NC(=O)c2ccc(C(F)(F)F)cc2)CC[C@@]23CCCN2C(=O)CCC[C@@H]13 | / | / | . | . | .
CSCC[C@H](NC(=O)C1CCC(CNC(=O)[C@@H]2CCCN2C(=O)OC(C)(C)C)CC1)C(=O)O (stereo partly drawn) | . | . | 40 | . | .
CC(C)CCn1c(=O)c2ccccc2n2c(=S)[nH]nc12 | 29 | . | . | . | .
O=C1C(Cl)=C(N2CCCCC2)C(=O)C(Cl)=C1c1cnc(N2CCCCC2)s1 | . | 88 | / | / | /
Cc1cccc(NC(=O)CNC(=O)c2cc(S(=O)(=O)N(C)C)ccc2N2CCCC2)c1C | / | . | . | . | .
CCC(CC)C(=O)Nc1cccc(C(=O)Nc2nnc(C)s2)c1 | . | . | 23 | . | .
O=C1[C@@H](CCc2ccccc2)[C@@H]2c3cc4ccccc4cc3C=NN2[C@@H]2c3cc4ccccc4cc3C=NN12 | / | / | . | . | .
COC(=O)[C@]12C[C@H](CC(=O)NCCC(C)C)C(=O)N(Cc3cccc4ccccc34)C1=C[C@H](C(C)(C)C)O[C@@H]2C | / | / | . | . | .
O=C1C=CC(=O)c2c(O)c(CO)c(CO)c(O)c21 | / | . | 86.8 | 57.3 | 49.8
CC(=O)N(/N=C1\Sc2ccccc2C1=O)c1ccccc1 | . | . | . | . | .
Cc1ccc([C@H]2N[C@]3(CCCN(Cc4cccn4C)C3=O)[C@H]3C(=O)N(Cc4ccccc4)C(=O)[C@@H]23)cc1 | / | . | . | . | .
COc1cc(/C=C2/C(=O)CNC2=O)ccc1O | . | . | . | . | .
O=C(O)c1ccccc1NS(=O)(=O)c1ccc(NN=Cc2ccccc2F)c([N+](=O)[O-])c1 | / | . | 33 | . | .
SMILES | M18AAP inhibitor | PfG6PD inh | UHRF1 binding | MBD2 DNA inh | PRMT1 FP inh
Cc1ccc(NC(=O)CNCc2ccccc2OCC(=O)Nc2ccc(I)cc2)cc1 | / | / | . | . | .
CCOC(=O)c1cc(CC)sc1N1C(=O)CC(Sc2ncccc2C(=O)O)C1=O (stereo not drawn) | . | . | . | . | .
O=C(O)c1cccc(S(=O)(=O)NCc2cccs2)c1 | . | . | . | . | .
N=C1C(=O)OCC1c1ccccc1NC(=O)Nc1ccccc1 (stereo not drawn) | . | . | . | . | .
COCCNC(=O)COC(=O)c1cccnc1SC | . | . | 27.2 | . | .
Cc1ccc(C(C(=O)NCc2ccc(F)cc2)N(CCCO)C(=O)C2COc3ccccc3O2)o1 (stereo not drawn) | . | . | 23.4 | . | .
COc1cccc(Oc2ccc(OC)cc2C(=O)O)c1 | . | . | 26 | . | .
Cc1ccc(C)c(Nc2c(F)c(F)c(F)c(F)c2C(=O)O)c1 | . | . | . | . | .
C[C@H]1[C@@H](OC(=O)NC2CCCCC2)CC[C@@]23CCCN2C(=O)CCC[C@@H]13 | / | / | . | . | .
CC(=O)OCC1=C(C(=O)O)N2C(=O)C(NC(=O)c3ccc(F)cc3)C2SC1 (stereo not drawn) | . | . | . | . | 24
O=C(O)CCn1cc(-c2ccc(Cl)cc2)nc1-c1ccncc1 | / | . | . | . | .
CC1CCN(c2[nH]c(=S)c(C#N)c3c2CCCC3)CC1 | . | . | . | . | .
Cc1c(C(=O)NCc2ccc3c(c2)OCO3)sc2nc(-c3ccccc3)cn12 | . | . | . | . | .
Clc1ccc2c(SCC3CO3)c3ccccc3nc2c1 (stereo not drawn) | / | . | 72 | . | .
O=S1(=O)c2ccc(Br)cc2N2CCC[C@@H]2CN1C1CC1 | / | . | . | . | .
COc1cc2c(cc1OC)-c1cc3ccc4c(c3c[n+]1CC2)OCO4 | . | . | . | . | 57
O=[N+]([O-])c1cc2c(cc1CN1CCN(c3ccccc3F)CC1)OCO2 | 29 | . | . | . | .
CCCCNC(=O)NCCN1CCOCC1 | . | . | 35 | . | .
Cc1ccc(SCC2=NN(c3nc(C)cc(C)n3)C(=O)C2)cc1 | . | . | . | . | .
CC(C)(C)c1ccc(-c2nnc(SCC(=O)Nc3ccccc3-c3ccccc3)n2Cc2ccco2)cc1 | / | / | . | . | .
Cc1[nH][nH]c(=O)c1C(c1ccc(O)c([N+](=O)[O-])c1)c1c(C)[nH][nH]c1=O | 31 | . | . | . | .
CCn1cc(/C=C/C(=O)Nc2ccn(Cc3c(F)c(F)cc(F)c3F)n2)cn1 | . | . | . | . | 22
COc1ccc(C(F)(F)F)cc1N/C=C/c1nnnn1-c1ccc(C)cc1 | . | . | . | . | .
O=C(N/N=C/c1c(O)ccc2ccccc12)c1cccnc1 | 31 | . | . | . | .
Cc1ccc(-n2[nH]c3c4c(ccc3c2=O)C(=O)c2ccccc2C4=O)cc1 | . | . | 27 | . | .
SMILES | M18AAP inhibitor | PfG6PD inh | UHRF1 binding | MBD2 DNA inh | PRMT1 FP inh
CCN(CC)CCn1c(SCC(=O)NCCC2=CCCCC2)nc2c(sc3ccccc32)c1=O | . | . | . | . | 22
CCc1c(O)nc(SCC(=O)N2CCOCC2)n(-c2ccccc2)c1=O | . | . | . | . | .
Cc1cc(/C=C2\SC(=S)NC2=O)c(C)n1C | . | . | 23 | . | 23
CC(C)(C)OC(=O)NCCCCCc1nnc(SCc2cccc(F)c2)o1 | . | . | . | . | .
CC(OC(=O)c1n[nH]c2ccccc12)C(=O)NC1CCCCC1C (stereo not drawn) | / | . | . | . | .
Cc1ccccc1NC(=O)C(=O)NCCCN1CCOCC1 | . | . | . | . | .
CC1CCN(S(=O)(=O)c2ccc3c(c2)N(CC(=O)NCc2cccnc2)C(=O)CS3)CC1 | . | . | 22.0 | . | .
